# Measurements reported in PubChem BioAssay AID1053122 (Broad Institute, 2014).
# Entries with a potency or affinity are not part of this list. Activity calls are given as the source filed them.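 How the source made its calls: active means CTGF level falls with dose and the fitted half-maximal dose is at most twice the top valid dose; inconclusive means flat fit with 30 to 70% drop, or a poor fit; inactive means the rest.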
# Assay: CTGF mRNA reduction in DLD1 cells – cell-based, DLD1 colon cancer, RT-qPCR, cherry-pick, dose response (AID 1053122)
# Settings: DLD1 CTGF mRNA (YAP1 pathway), 24 h; series mostly up to 26 µM; CTGF expression fold change (lower = inhibition): at the top concentration
row,SMILES,CTGF expression fold change (lower = inhibition)
1,COc1cccc(-c2ccc([C@@H]3[C@@H](CO)N4CCCCN(C(=O)Cc5ccncc5)C[C@@H]34)cc2)c1,0.867 unspecified (inactive)
2,O=C(Cc1ccncc1)N1CCCCN2[C@H](CO)[C@@H](c3ccc(C#Cc4ccccc4F)cc3)[C@H]2C1,0.661 unspecified (inactive)
3,O=C(Cc1ccncc1)N1CCCCN2[C@H](CO)[C@@H](c3ccc(C#Cc4ccccc4F)cc3)[C@@H]2C1,0.409 unspecified (inactive)
4,COc1cccc(-c2ccc([C@@H]3[C@H](CO)N4CCCCN(C(=O)Cc5ccncc5)C[C@@H]34)cc2)c1,0.779 unspecified (inactive)
5,COc1cccc(-c2ccc([C@H]3[C@H](CO)N4CCCCN(C(=O)Cc5ccncc5)C[C@@H]34)cc2)c1,0.94 unspecified (inactive)
6,COc1cccc(-c2ccc([C@@H]3[C@@H](CO)N4CCCCN(C(=O)Cc5ccncc5)C[C@H]34)cc2)c1,0.988 unspecified (inactive)
7,COc1cccc(-c2ccc([C@H]3[C@@H](CO)N4CCCCN(C(=O)Cc5ccncc5)C[C@H]34)cc2)c1,1.61 unspecified (inactive)
8,O=C(Cc1ccncc1)N1CCCCN2[C@H](CO)[C@H](c3ccc(C#Cc4ccccc4F)cc3)[C@H]2C1,1.23 unspecified (inactive)
9,COc1cccc(-c2ccc([C@H]3[C@@H](CO)N4CCCCN(C(=O)Cc5ccncc5)C[C@@H]34)cc2)c1,0.966 unspecified (inactive)
10,O=C(Cc1ccncc1)N1CCCCN2[C@H](C1)[C@@H](c1ccc(C#Cc3ccccc3F)cc1)[C@@H]2CO,0.741 unspecified (inactive)
11,O=C(Cc1ccncc1)N1CCCCN2[C@@H](CO)[C@@H](c3ccc(C#Cc4ccccc4F)cc3)[C@@H]2C1,0.834 unspecified [at 23.5 µM] (inactive)
12,COc1cccc(-c2ccc([C@@H]3[C@H]4CN(C(=O)Cc5ccncc5)CCCCN4[C@H]3CO)cc2)c1,1.38 unspecified (inactive)
